Over roughly 16,000 sequences, “rpm ratio (pull-down/input)” has its median near 0.94; the highest 2% begin near 1.7. The entries come from a sample that favours the highest values as a whole.

The target of the assay is T1, MBP-FoxP1dN (Mus musculus, UniProt P58462 326-579).
T1 sequence: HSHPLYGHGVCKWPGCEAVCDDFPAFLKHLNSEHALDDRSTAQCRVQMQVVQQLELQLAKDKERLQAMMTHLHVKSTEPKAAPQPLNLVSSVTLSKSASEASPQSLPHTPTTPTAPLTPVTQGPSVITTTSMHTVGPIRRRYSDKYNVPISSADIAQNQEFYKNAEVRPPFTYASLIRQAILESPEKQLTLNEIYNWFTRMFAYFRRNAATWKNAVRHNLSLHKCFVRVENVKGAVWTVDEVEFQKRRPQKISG
Briefly: PD-seq (MBP pull-down with sequencing); 20 mM Tris-HCl pH 7.5, 100 mM NaCl, 1.5 mM MgCl2, 0.4 uM protein, 0.1 uM dsDNA library, 30 min, room temperature, amylose pull-down; high values mean tight binding. The settings on record: protein: recombinant; tags: His6-MBP; chain copies: 2; dsDNA, one strand shown. An outline of the steps: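 The N-terminus-lacking fragment of mouse FoxP3 or FoxP1 carried a His6-MBP tag and was expressed in E. coli. At 0.4 µM it was incubated with 0.1 µM Klenow-filled degenerate double-stranded DNA library for 30 min at room temperature in Tris pH 7.5 buffer with NaCl and MgCl2, and complexes were caught on amylose resin, washed three times, released with proteinase K, PCR-barcoded and Illumina-sequenced. Binding is reads-per-million enrichment of pull-down over input with replicates pooled.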
As for “GATGATTGTTCTCCCAGCTGATGAATTCGTTGGGTCGAGTAAACAAATTTTCCTAATCTTTCTGTTCAAGCGCCATCTAC”, the binding signal is 0.781 RPM ratio (pull-down/input). For the sequence “GATGATTGTTCTCCCAGCTGATGAATTAATGTAATCGAGTAAACAAATTTTCCTAATCTTTCTGTTCAAGCGCCATCTAC”, the binding signal is 1.68 RPM ratio (pull-down/input). For “GATGATTGTTCTCCCAGCTGATGAATTTCAGTCATCGAGTAAACAAATTTTCCTAATCTTTCTGTTCAAGCGCCATCTAC”, the binding signal was 1 RPM ratio (pull-down/input). To “GATGATTGTTCTCCCAGCTGATGAATTCATGTTGTCGAGTAAACAAATTTTCCTAATCTTTCTGTTCAAGCGCCATCTAC” belongs 2.26 RPM ratio (pull-down/input).

With “GATGATTGTTCTCCCAGCTGATGAATTGTATTGTTCGAGTAAACAAATTTTCCTAATCTTTCTGTTCAAGCGCCATCTAC”, the binding signal was 2.26 RPM ratio (pull-down/input). Turning to “GATGATTGTTCTCCCAGCTGATGAATTAAAAAGTTCGAGTAAACAAATTTTCCTAATCTTTCTGTTCAAGCGCCATCTAC”, the binding signal was 0.935 RPM ratio (pull-down/input).

As for “GATGATTGTTCTCCCAGCTGATGAATTACTACTATCGAGTAAACAAATTTTCCTAATCTTTCTGTTCAAGCGCCATCTAC”, the binding signal was 1.24 RPM ratio (pull-down/input). To “GATGATTGTTCTCCCAGCTGATGAATTCAACTCGTCGAGTAAACAAATTTTCCTAATCTTTCTGTTCAAGCGCCATCTAC” belongs 0.869 RPM ratio (pull-down/input).

On to “GATGATTGTTCTCCCAGCTGATGAATTCTGTATATCGAGTAAACAAATTTTCCTAATCTTTCTGTTCAAGCGCCATCTAC”, for which the binding signal was 1.67 RPM ratio (pull-down/input). To “GATGATTGTTCTCCCAGCTGATGAATTTATATTATCGAGTAAACAAATTTTCCTAATCTTTCTGTTCAAGCGCCATCTAC” belongs 2.04 RPM ratio (pull-down/input); to “GATGATTGTTCTCCCAGCTGATGAATTTTTTTACTCGAGTAAACAAATTTTCCTAATCTTTCTGTTCAAGCGCCATCTAC”, 0.958 RPM ratio (pull-down/input); to “GATGATTGTTCTCCCAGCTGATGAATTGATGACGTCGAGTAAACAAATTTTCCTAATCTTTCTGTTCAAGCGCCATCTAC”, 1.06 RPM ratio (pull-down/input). Consider “GATGATTGTTCTCCCAGCTGATGAATTTTGTATTTCGAGTAAACAAATTTTCCTAATCTTTCTGTTCAAGCGCCATCTAC”, for which the binding signal was 1.42 RPM ratio (pull-down/input). Turning to “GATGATTGTTCTCCCAGCTGATGAATTAATAATCTCGAGTAAACAAATTTTCCTAATCTTTCTGTTCAAGCGCCATCTAC”, the binding signal was 1.06 RPM ratio (pull-down/input). To “GATGATTGTTCTCCCAGCTGATGAATTCTTCATCTCGAGTAAACAAATTTTCCTAATCTTTCTGTTCAAGCGCCATCTAC” belongs 0.813 RPM ratio (pull-down/input). To “GATGATTGTTCTCCCAGCTGATGAATTTGACCGATCGAGTAAACAAATTTTCCTAATCTTTCTGTTCAAGCGCCATCTAC” belongs 0.841 RPM ratio (pull-down/input); to “GATGATTGTTCTCCCAGCTGATGAATTCCAGGGTTCGAGTAAACAAATTTTCCTAATCTTTCTGTTCAAGCGCCATCTAC”, 0.729 RPM ratio (pull-down/input).

Regarding “GATGATTGTTCTCCCAGCTGATGAATTTCTACGATCGAGTAAACAAATTTTCCTAATCTTTCTGTTCAAGCGCCATCTAC”, the binding signal is 0.948 RPM ratio (pull-down/input). For “GATGATTGTTCTCCCAGCTGATGAATTGACATTATCGAGTAAACAAATTTTCCTAATCTTTCTGTTCAAGCGCCATCTAC”, the binding signal was 1.5 RPM ratio (pull-down/input). Turning to “GATGATTGTTCTCCCAGCTGATGAATTTTATGACTCGAGTAAACAAATTTTCCTAATCTTTCTGTTCAAGCGCCATCTAC”, the binding signal was 0.916 RPM ratio (pull-down/input).

As for “GATGATTGTTCTCCCAGCTGATGAATTTTATGTCTCGAGTAAACAAATTTTCCTAATCTTTCTGTTCAAGCGCCATCTAC”, the binding signal was 0.899 RPM ratio (pull-down/input). Take “GATGATTGTTCTCCCAGCTGATGAATTATTCCTGTCGAGTAAACAAATTTTCCTAATCTTTCTGTTCAAGCGCCATCTAC”: the binding signal was 0.964 RPM ratio (pull-down/input).

Take “GATGATTGTTCTCCCAGCTGATGAATTGTAAAAGTCGAGTAAACAAATTTTCCTAATCTTTCTGTTCAAGCGCCATCTAC”: the binding signal was 0.943 RPM ratio (pull-down/input).

Consider “GATGATTGTTCTCCCAGCTGATGAATTATGCCACTCGAGTAAACAAATTTTCCTAATCTTTCTGTTCAAGCGCCATCTAC”, for which the binding signal is 1.06 RPM ratio (pull-down/input). To “GATGATTGTTCTCCCAGCTGATGAATTATTTATATCGAGTAAACAAATTTTCCTAATCTTTCTGTTCAAGCGCCATCTAC” belongs 1.75 RPM ratio (pull-down/input); to “GATGATTGTTCTCCCAGCTGATGAATTTGTATTGTCGAGTAAACAAATTTTCCTAATCTTTCTGTTCAAGCGCCATCTAC”, 2.88 RPM ratio (pull-down/input).

In the case of “GATGATTGTTCTCCCAGCTGATGAATTCAATTTGTCGAGTAAACAAATTTTCCTAATCTTTCTGTTCAAGCGCCATCTAC”, the binding signal is 1.07 RPM ratio (pull-down/input). To “GATGATTGTTCTCCCAGCTGATGAATTTAGTAAATCGAGTAAACAAATTTTCCTAATCTTTCTGTTCAAGCGCCATCTAC” belongs 1.58 RPM ratio (pull-down/input); to “GATGATTGTTCTCCCAGCTGATGAATTTATTCTATCGAGTAAACAAATTTTCCTAATCTTTCTGTTCAAGCGCCATCTAC”, 1.16 RPM ratio (pull-down/input); to “GATGATTGTTCTCCCAGCTGATGAATTATATTCCTCGAGTAAACAAATTTTCCTAATCTTTCTGTTCAAGCGCCATCTAC”, 0.968 RPM ratio (pull-down/input). To “GATGATTGTTCTCCCAGCTGATGAATTTTTTGGTTCGAGTAAACAAATTTTCCTAATCTTTCTGTTCAAGCGCCATCTAC” belongs 1.01 RPM ratio (pull-down/input). Regarding “GATGATTGTTCTCCCAGCTGATGAATTGTTTACCTCGAGTAAACAAATTTTCCTAATCTTTCTGTTCAAGCGCCATCTAC”, the binding signal was 2.65 RPM ratio (pull-down/input). As for “GATGATTGTTCTCCCAGCTGATGAATTGGCTATGTCGAGTAAACAAATTTTCCTAATCTTTCTGTTCAAGCGCCATCTAC”, the binding signal was 0.854 RPM ratio (pull-down/input). To “GATGATTGTTCTCCCAGCTGATGAATTAAGATGATCGAGTAAACAAATTTTCCTAATCTTTCTGTTCAAGCGCCATCTAC” belongs 0.992 RPM ratio (pull-down/input); to “GATGATTGTTCTCCCAGCTGATGAATTTGTTGCATCGAGTAAACAAATTTTCCTAATCTTTCTGTTCAAGCGCCATCTAC”, 1.84 RPM ratio (pull-down/input); to “GATGATTGTTCTCCCAGCTGATGAATTTACCGAATCGAGTAAACAAATTTTCCTAATCTTTCTGTTCAAGCGCCATCTAC”, 1.37 RPM ratio (pull-down/input). Turning to “GATGATTGTTCTCCCAGCTGATGAATTGTATCAATCGAGTAAACAAATTTTCCTAATCTTTCTGTTCAAGCGCCATCTAC”, the binding signal was 1.25 RPM ratio (pull-down/input). To “GATGATTGTTCTCCCAGCTGATGAATTTTCGCGATCGAGTAAACAAATTTTCCTAATCTTTCTGTTCAAGCGCCATCTAC” belongs 0.884 RPM ratio (pull-down/input).

As for “GATGATTGTTCTCCCAGCTGATGAATTTCTGTATTCGAGTAAACAAATTTTCCTAATCTTTCTGTTCAAGCGCCATCTAC”, the binding signal is 1.3 RPM ratio (pull-down/input).

With “GATGATTGTTCTCCCAGCTGATGAATTGTTTTCCTCGAGTAAACAAATTTTCCTAATCTTTCTGTTCAAGCGCCATCTAC”, the binding signal is 2.36 RPM ratio (pull-down/input). To “GATGATTGTTCTCCCAGCTGATGAATTAAAACGATCGAGTAAACAAATTTTCCTAATCTTTCTGTTCAAGCGCCATCTAC” belongs 0.959 RPM ratio (pull-down/input). Consider “GATGATTGTTCTCCCAGCTGATGAATTGACTAGTTCGAGTAAACAAATTTTCCTAATCTTTCTGTTCAAGCGCCATCTAC”, for which the binding signal is 1.08 RPM ratio (pull-down/input). To “GATGATTGTTCTCCCAGCTGATGAATTTTGTACTTCGAGTAAACAAATTTTCCTAATCTTTCTGTTCAAGCGCCATCTAC” belongs 0.97 RPM ratio (pull-down/input). Turning to “GATGATTGTTCTCCCAGCTGATGAATTTGTTTCCTCGAGTAAACAAATTTTCCTAATCTTTCTGTTCAAGCGCCATCTAC”, the binding signal is 1.49 RPM ratio (pull-down/input). With “GATGATTGTTCTCCCAGCTGATGAATTAGACTGATCGAGTAAACAAATTTTCCTAATCTTTCTGTTCAAGCGCCATCTAC”, the binding signal was 0.851 RPM ratio (pull-down/input). To “GATGATTGTTCTCCCAGCTGATGAATTGGTGTTTTCGAGTAAACAAATTTTCCTAATCTTTCTGTTCAAGCGCCATCTAC” belongs 2.65 RPM ratio (pull-down/input). Regarding “GATGATTGTTCTCCCAGCTGATGAATTAATGCCGTCGAGTAAACAAATTTTCCTAATCTTTCTGTTCAAGCGCCATCTAC”, the binding signal is 1.11 RPM ratio (pull-down/input).

These data come from paper PMC12820563, “FoxP3 forms a head-to-head dimer in vivo and stabilizes its multimerization on adjacent microsatellites”.
